Assay outcomes from PubChem.
Only some compounds are listed: those with a hit (about 19% of all), similar ones and a draw of the others.
VP16 counter: VP16 counterscreen qHTS for inhibitors of ROR gamma transcriptional activity | Drosophila S2 Gal4-VP16 UAS-luciferase, luminescence, 20 h | Potency, µM (series often up to 53.6 µM), inactives show at the top dose activity, negative = inhibition, most hits filed as inhibitors | actives 3.5% (n = 310,000);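 further: Gal4-VP16 expression switched on by copper sulfate through the metallothionein promoter; nearly all actives have a fitted effect of over 50% in size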
DT40 TDP1 no CPT: qHTS for Inhibitors of human tyrosyl-DNA phosphodiesterase 1 (TDP1): qHTS in cells in absence of CPT. DT40 Tdp1-/- hTDP1 cells, no CPT, ATP luminescence, 48 h. Potency, µM (titrated, usually from 46.2 µM), without a hit: at the highest dose activity change, negative = growth inhibition, usual class: inhibitors. actives 15% (n = 420,000). AID 686978, 2013; further: nearly all actives have a fitted effect of over 55% in size
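A cellular qHTS used chicken DT40 cells lacking endogenous Tdp1 but carrying stably transfected human TDP1. Compounds were applied without camptothecin, and cell growth kinetics were judged by ATP-dependent luminescence after ≥48 hr.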
DT40 TDP1 CPT: qHTS for Inhibitors of human tyrosyl-DNA phosphodiesterase 1 (TDP1): qHTS in cells in presence of CPT; Potency, µM (top dose mostly 46.2 µM), inactives show at the top dose activity change, negative = growth inhibition, hits mostly inhibitors; actives 12% (n = 420,000); AID 686979, 2013; chicken DT40 Tdp1-/-;hTDP1 cells + 20 nM CPT, ATP luminescence, 48 h; further: nearly all actives have a fitted effect of over 55% in size
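Chicken DT40 Tdp1-/- cells stably complemented with human TDP1 were seeded at 400 cells/well in medium containing 20 nM camptothecin, exposed to pin-transferred compounds, and grown at 37 °C for at least 48 hr. Viability was read as ATP luminescence.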
RORgamma inh: qHTS for inhibitors of ROR gamma transcriptional activity; Nuclear receptor ROR-gamma (Mus musculus), P51450; Drosophila S2 Gal4-RORgamma UAS-luciferase reporter, 20 h; Potency, µM (top dose mostly 53.6 µM), without a hit: top-dose activity change, negative = inhibition, actives largely listed as inhibitors; actives 5.4% (n = 310,000); AID 2551, 2010; further: nearly all actives have a fitted effect of over 60% in size
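Read-out: Photinus luciferase luminescence; inhibitors lower reporter signal. Insect Schneider cells with Gal4-ROR gamma fusion under metallothionein promoter, UAS reporter; 700 uM final copper sulfate induction, 20 hr, ambient temperature.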
TDP1 block: qHTS Assay for Inhibitors of Tyrosyl-DNA Phosphodiesterase (TDP1) | Tyrosyl-DNA phosphodiesterase 1 (Homo sapiens), Q9NUW8 | recombinant TDP1, AlphaScreen DNA substrate cleavage | Potency, µM (doses to about 130 µM), inactives show top-dose activity change, negative = inhibition, hits mostly inhibitors | actives 0.28% (n = 350,000); further: nearly all actives have a fitted effect of over 40% in size
Target sequence (Q9NUW8 whole entry, looked up): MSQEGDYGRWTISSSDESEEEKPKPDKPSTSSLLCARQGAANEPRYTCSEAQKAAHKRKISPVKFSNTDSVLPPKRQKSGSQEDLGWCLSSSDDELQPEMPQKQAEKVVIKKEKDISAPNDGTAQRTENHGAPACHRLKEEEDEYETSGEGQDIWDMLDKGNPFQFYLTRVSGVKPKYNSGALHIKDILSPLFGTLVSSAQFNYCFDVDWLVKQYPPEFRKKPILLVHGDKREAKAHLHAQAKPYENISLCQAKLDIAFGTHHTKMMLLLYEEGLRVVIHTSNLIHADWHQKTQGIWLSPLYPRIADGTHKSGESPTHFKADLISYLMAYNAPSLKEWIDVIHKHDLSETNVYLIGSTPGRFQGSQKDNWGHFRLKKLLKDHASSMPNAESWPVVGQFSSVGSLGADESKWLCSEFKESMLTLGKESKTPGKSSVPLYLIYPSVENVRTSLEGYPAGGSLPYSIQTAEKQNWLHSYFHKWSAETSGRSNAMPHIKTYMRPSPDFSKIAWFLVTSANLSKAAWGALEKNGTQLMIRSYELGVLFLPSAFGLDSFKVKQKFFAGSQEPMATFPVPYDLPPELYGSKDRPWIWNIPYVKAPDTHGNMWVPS
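E. coli-derived human Tdp1, 1 nM final. Cpd preinc 15 min RT; substrate 15 nM final, 5 min RT; AS bead mix 10 ug/ml final, 10 min RT. Signal loss = tyrosine-FITC cleavage. No-enzyme wells = max signal.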
* hit, by the source's call; [ ] = dose if it differs, or a comment. The call rests on the fitted dose curve; in most records, active means well fitted curve in the direction sought with a large enough effect; inconclusive means small, poorly fitted or top-dose-only effect, or another doubt; inactive means no such curve, though single readings can be large; an effect the other way counts as inactive or inconclusive. On the % scale 0 is the no-effect control and ±100 the full control effect; potency means the concentration at half of the fitted maximal effect.

Screening Cc1nnc(N2CCC(C(=O)NCCc3ccccc3)CC2)c2nn(-c3ccc(Cl)cc3)c(C)c12 returned DT40 TDP1 no CPT 20.6µM*, DT40 TDP1 CPT 14.6µM* and TDP1 block 2.8%.
`COc1cccc(NC(=O)C2CCCN(S(=O)(=O)c3cccc4cccnc34)C2)c1` (stereo not drawn) gave VP16 counter -7.4%, DT40 TDP1 no CPT inconclusive, DT40 TDP1 CPT inconclusive, RORgamma inh 40.5% and TDP1 block 0.0%.
`CC(C)CN(C(=O)CCC(=O)OCC(=O)NCCc1ccccc1)c1c(N)n(CC(C)C)c(=O)[nH]c1=O` gave VP16 counter -1.5%, DT40 TDP1 no CPT 4.9%, DT40 TDP1 CPT 2.8%, RORgamma inh -19.7% and TDP1 block 1.2%.
`CNc1nc(-c2ccccc2)[n+](-c2ccc(C)cc2)s1` gave VP16 counter 7.08µM*, DT40 TDP1 no CPT 5.17µM*, DT40 TDP1 CPT 3.26µM*, RORgamma inh 7.94µM* and TDP1 block -2.7%.
Cc1c(-c2ccccc2)oc2c(C(=O)OCC(=O)Nc3ccc(C(N)=O)cc3)cccc2c1=O was read as VP16 counter -0.8%, DT40 TDP1 no CPT inconclusive, DT40 TDP1 CPT inconclusive, RORgamma inh -10.3% and TDP1 block 3.4%.
`CN(C)c1ccc(C=O)cc1` gave DT40 TDP1 no CPT 10.2% and DT40 TDP1 CPT -7.7%.
`C=CCn1c(C(CCCC)CC(O)COCCC)n[nH]c1=S` (stereo not drawn) gave VP16 counter inconclusive, DT40 TDP1 no CPT 18.8%, DT40 TDP1 CPT -0.7%, RORgamma inh 7.08µM* and TDP1 block 0.0%.
For COc1ccc(C2/C=C\CN(C(=O)Nc3ccccc3)CC(=O)N2Cc2ccc(F)cc2)cc1 (stereo not drawn) the results were VP16 counter 10.6%, DT40 TDP1 no CPT inconclusive, DT40 TDP1 CPT inconclusive, RORgamma inh 10.4% and TDP1 block 2.4%.
For CCC(C)(C)n1nnnc1C(c1ccc(O)cc1)N1CCc2ccccc2C1 (stereo not drawn) the results were VP16 counter -8.3%, DT40 TDP1 no CPT -17.4%, DT40 TDP1 CPT -15.9%, RORgamma inh -1.7% and TDP1 block 4.8%.
O=C1/C(=C/c2ccc(C(=O)O)cc2)CCC/C1=C\c1ccc(C(=O)O)cc1 was read as VP16 counter 1.6%, DT40 TDP1 no CPT -13.9%, DT40 TDP1 CPT -3.3%, RORgamma inh -16.6% and TDP1 block 0.0%.
`Cc1ccnc(NC(=O)c2cccc(S(=O)(=O)Nc3ccc(C)cc3C)c2)c1` gave DT40 TDP1 no CPT inconclusive, DT40 TDP1 CPT -3.0% and TDP1 block 1.7%.
O=C(NCCc1ccccc1)c1ccc(Br)o1 was read as VP16 counter -1.4%, DT40 TDP1 no CPT -20.3%, DT40 TDP1 CPT inconclusive, RORgamma inh 8.0% and TDP1 block 3.9%.
CCOC(=O)C1(C)CCCCCN1C(=O)c1ccc(OC)c(C(F)(F)F)c1 (stereo not drawn) was read as DT40 TDP1 no CPT 10.3µM* and DT40 TDP1 CPT 23.1µM*.
CC(C)N1C(=S)SC2CS(=O)(=O)C=C21 (stereo not drawn) was read as VP16 counter 7.2%, DT40 TDP1 no CPT -24.8%, DT40 TDP1 CPT -11.8%, RORgamma inh -14.9% and TDP1 block 2.4%.
Screening CC(=O)Nc1ccc(N=Cc2c(O)c3ccccc3oc2=O)cc1 returned VP16 counter -4.8%, DT40 TDP1 no CPT -10.5%, DT40 TDP1 CPT 20.6µM* and RORgamma inh -0.4%.
Cc1ccc(CNC(=O)NCc2ccccc2)cc1 was read as VP16 counter 2.5%, DT40 TDP1 no CPT -0.1%, DT40 TDP1 CPT -13.1%, RORgamma inh 5.2% and TDP1 block 5.0%.
For Cc1ccc(C(=O)NCCN2C3=NC[C@H](C(C)C)N3C[C@H]2Cc2ccc(O)cc2)cc1Br the results were VP16 counter -8.5%, DT40 TDP1 no CPT 10.3µM*, DT40 TDP1 CPT 5.17µM*, RORgamma inh 0.4% and TDP1 block 5.1%.
`CCN(C[C@H]1N[C@@](Cc2ccccc2)(C(=O)OC)[C@H]2C(=O)N(Cc3ccccc3)C(=O)[C@@H]12)S(=O)(=O)c1ccc(C)cc1` gave DT40 TDP1 no CPT 20.6µM*, DT40 TDP1 CPT 16.4µM* and TDP1 block 0.4%.
COc1ccc(/C=C/C(=O)c2ccccc2)cc1Cn1nnc2ccccc21 was read as VP16 counter inconclusive, DT40 TDP1 no CPT 23.1µM*, DT40 TDP1 CPT inconclusive, RORgamma inh inconclusive and TDP1 block 2.7%.
CCOc1cc(NC(=S)Nc2cccc(OC)c2)c(OCC)cc1NC(=O)C(C)C was read as VP16 counter inconclusive, DT40 TDP1 no CPT -27.8%, DT40 TDP1 CPT -23.0%, RORgamma inh 8.91µM* and TDP1 block 6.7%.
`COCC(COS(N)(=O)=O)C(C)C` (stereo not drawn) gave VP16 counter -2.6%, DT40 TDP1 no CPT -6.7%, DT40 TDP1 CPT -7.1% and RORgamma inh 11.7%.
For COc1ccc(/C=C/C(=O)N(c2ccccn2)C2CCCCC2)cc1OC the results were VP16 counter 6.1%, DT40 TDP1 no CPT inconclusive, DT40 TDP1 CPT 23.1µM*, RORgamma inh 6.4% and TDP1 block 0.0%.
C=C1C(=O)OC2C[C@@]3(C)CCCC(=C)[C@@H]3CC12 (stereo partly drawn) was read as VP16 counter -28.7%, DT40 TDP1 no CPT 23.7µM*, DT40 TDP1 CPT 26.6µM* and RORgamma inh inconclusive.
For O=C(O)c1cc(N/N=C/c2cccs2)ccc1Cl the results were VP16 counter -2.1% and RORgamma inh -4.6%.
CC(=O)NS(=O)(=O)c1ccc(NC(=O)c2ccc3c(c2)OCO3)cc1 was read as VP16 counter 0.0%, DT40 TDP1 no CPT 9.7%, DT40 TDP1 CPT 4.9% and RORgamma inh 20µM*.
Screening COc1ccc(CNC(=O)CCCn2ccc3cc(S(=O)(=O)N4CCCC4)ccc32)cc1 returned VP16 counter 4.0%, DT40 TDP1 no CPT 11.6µM*, DT40 TDP1 CPT 18.4µM*, RORgamma inh 25.0% and TDP1 block 1.0%.
Screening O=[N+]([O-])c1ccc(COc2cccc(CNc3ccc(F)cc3)c2)cc1 returned VP16 counter 4.7%, DT40 TDP1 no CPT 13µM*, DT40 TDP1 CPT 25.9µM*, RORgamma inh 22.8% and TDP1 block 2.6%.
`CCCCCCCCCN(CCCCCCCCC)c1ccc(/C=C/c2ccnc3ccccc23)cc1` gave DT40 TDP1 no CPT 5.2% and DT40 TDP1 CPT 1.0%.
`CC(C)(C)n1nnnc1C(c1cccnc1)N1CCN(c2ccccc2F)CC1` (stereo not drawn) gave VP16 counter -0.3%, DT40 TDP1 no CPT 0.3%, DT40 TDP1 CPT -0.1%, RORgamma inh 28.1% and TDP1 block 1.1%.
